Pf Dd2 growth = qHTS Primary assay for Inhibitors of Plasmodium falciparum Dd2 growth in vitro; P. falciparum Dd2 growth, SYBR Green, 72 h; Potency, µM (doses to about 28.9 µM), actives largely listed as inhibitors; hit rate 4.3% among 120,000; active = well fitted inhibition curve with a large enough effect; note: nearly all actives have a fitted effect of over 65% in size
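Readout: SYBR Green fluorescence, 485 nm excitation, 535 nm emission, after ~16 h lysis at 37C. Before that, Dd2-infected red cells (2.5% hematocrit) grew 72 h with compound, 29 uM top final concentration.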
Each line names hits and unclear results; the compound was inactive in the other large screens; ! = not confirmed by another sample. Shown is part of a subset that was picked to be rich in hits.

N#C/C(=C\c1ccc(Cl)cc1)c1nc2ccccc2[nH]1	none
COc1nc2c(cc1CNC(=O)CC1CC1)C(=O)N(C1CCCC1)C2	none
O=C(CN1CC2CC(C1)[C@H]1CCCC(=O)N1C2)NCc1cc(F)cc(F)c1 (stereo partly drawn)	none
COc1ccc(NC(=O)N2CC[C@@H](CO)N(C)c3cccnc3C2)cc1	none
CCOC(=O)C1CCN(C(=O)C2CCN(C3=NS(=O)(=O)C(c4ccc(C)cc4)=C3CC)CC2)CC1	Pf Dd2 growth 11µM
COc1cc(=O)n2c(c1C(=O)NCc1ccccc1C(F)(F)F)CCCC2	none
COc1cc(Br)c(/C=C(\C#N)c2nc3ccccc3[nH]2)cc1OC	none
COC1CCOC2(CCN(C(=O)Nc3ccccc3F)CC2)C1 (stereo not drawn)	none
CN(C)C[C@@H]1CN(S(C)(=O)=O)C[C@H]1NC(=O)c1ccc(F)cc1F	none
COc1ccccc1-c1noc(-c2ccc(N3CCN(c4ccccc4)CC3)c([N+](=O)[O-])c2)n1	Pf Dd2 growth 10µM
COc1ccccc1C(=O)NC1CC(=O)N(Cc2cccc(F)c2)C1 (stereo not drawn)	none
CC1Oc2ccc(NC(=O)c3cccs3)cc2CN(Cc2ccccc2)C1=O (stereo not drawn)	none
Cc1noc(C)c1S(=O)(=O)N1CC(c2nnc(C(C)C)o2)C2(CCOCC2)C1 (stereo not drawn)	none
CCOc1ccc(N(CC)S(=O)(=O)N2CCCC(C(=O)Nc3cc(Cl)ccc3OC)C2)cc1 (stereo not drawn)	Pf Dd2 growth 10µM
Cc1cc2nc(CO[C@H]3CN(C)C[C@H]3F)[nH]c2cc1C	none
O=C(CSc1nnc(-c2ccc([N+](=O)[O-])cc2)o1)Nc1ccccc1	none
COC(=O)[C@@H]1Cc2c([nH]c3ccccc23)[C@H]2C[C@@H](NCCNC(C)=O)C[C@@H](c3ccc(C(C)C)cc3)N21	none
CCc1noc(-c2cn(C3CCN(C(=O)c4ccc(F)cc4Cl)C3)nn2)n1 (stereo not drawn)	none
CN(C)c1ncnc2sc3c(c12)CCN(Cc1ccco1)C3	Pf Dd2 growth 3.98µM
CCCCCNc1ncnc2c1CN(c1ccc(Cl)cc1)C(=O)CN2C	none
COc1ccc(C2=NOC3(CCCN(Cc4ccc(C(F)(F)F)cc4)C3)C2)cc1 (stereo not drawn)	none
Cc1ccsc1CN1CCc2nc(N(C)Cc3cccnc3)[nH]c(=O)c2CC1	none
COc1ccc(-c2cc3ccc(O)c(CN4CCCC4)c3oc2=O)cc1	Pf Dd2 growth 5.6µM
CCOc1ccc(-n2c(SCC(=O)NCC3CCCO3)nc3c([nH]c4ccccc43)c2=O)cc1 (stereo not drawn)	none
CNC(=O)c1c(NC(=O)c2ccc(S(=O)(=O)N3CCCCC3C)cc2)sc2c1CCC2 (stereo not drawn)	none
CN(C)c1ncnc2sc3c(c12)CCN(Cc1ccc2cc[nH]c2c1)C3	Pf Dd2 growth 1.26µM
CCOC(=O)c1[nH]c(C)c(CCC(=O)N2CCN(c3cccc(OC)c3)CC2)c1C	Pf Dd2 growth 3.98µM
O=C(Nc1ccccc1F)N1CCC(Oc2ncccc2C(=O)N2CCOCC2)C1 (stereo not drawn)	none
Cc1ncc2c(c1CNC(=O)c1ccccc1-c1ncc[nH]1)CCNC2	none
O=C(C1CCCCC1)N1CC[C@H](c2nc3ccc(C(F)(F)F)cc3[nH]2)C1	none
CC(=O)N1CCCN(C(=O)[C@@H]2Cc3cn(C)c4cccc(c34)[C@H](CC(C)C)N2)CC1	none
Cn1cc(CC(=O)N2CCCc3ncc(C(=O)Nc4cccc(C(F)(F)F)c4)cc32)c2ccccc21	none
CCOc1ccc(CC(=O)NC2CCCN(c3cc(-c4ccc(F)cc4)[nH]n3)C2)cc1OCC (stereo not drawn)	none
COCCN1C(=O)c2ccccc2C(C(=O)Nc2cc(OC)ccc2OC)C12CCCC2 (stereo not drawn)	none
Cc1nc(C)c(CC(=O)N(Cc2ccccc2)Cc2scnc2C)s1	none
O=C(Cc1ccccc1)Nc1sc2c(c1C(=O)Nc1ccccc1Cl)CCCC2	none
CCNC(=O)N[C@H]1CC[C@]2(C)CCC([C@H](C)C(=O)NCc3ccccc3OC)[C@H](O)[C@H]2[C@@H]1C (stereo partly drawn)	none
CCOC(=O)c1[nH]c(C)c(CCC(=O)NCc2ccc(OC)cc2)c1C	none
CC(C)Oc1ccc2c(NC(=O)CN3C(=O)CNC3=O)nn(CC(F)(F)F)c2c1	none
COc1cccc(C(=O)Nc2ccccc2-c2nnc(-c3cccc(OC)c3)o2)c1	none
O=C(c1ccc(Cl)nc1)N1CCC2(C1)C(=O)N(CCc1ccccc1)c1ccccc12 (stereo not drawn)	Pf Dd2 growth 13µM!
O=C1CC(c2ccccc2)N(S(=O)(=O)c2ccccc2)CCCCCN1 (stereo not drawn)	none
COc1cc(NC(=O)Nc2nnc(N3CCCCC3)s2)cc(OC)c1	none
Cc1cccc(-c2ccccc2C(=O)N2CCCC(CO)(Cc3ccccc3F)C2)c1 (stereo not drawn)	none
Cn1c([C@H]2CCN(S(=O)(=O)c3ccc(F)cc3)C2)nc2ccccc21	none
Cc1ccc(NC(=O)N[C@H]2C[C@@](O)(C(=O)N[C@H](Cc3ccccc3)C(N)=O)C[C@@H](O)[C@@H]2O)cc1	none
COc1ccc(CNC(=O)C2CCN(S(=O)(=O)c3cccc(-c4noc(C)n4)c3)CC2)cc1	none
Cc1noc(-c2cn(C3CCN(C(=O)C(C)Oc4ccccc4)CC3)nn2)n1 (stereo not drawn)	none
COc1ccc(-c2nc(-c3ccccc3)c(-c3ccccc3)[nH]2)cc1Br	none
COc1ccc(-c2nc(C(C)C)nc3c2CCN(C(=O)Nc2ccc(Cl)cc2)CC3)cc1	none
CC1CCN(S(=O)(=O)c2ccc3nc(Nc4cccc(C(F)(F)F)c4)ccc3c2)CC1	Pf Dd2 growth 4.5µM
CC(C)N1C(=O)C2(CCCCC2)C1C(=O)N1CCOCC1 (stereo not drawn)	none
COc1ccc(CCNC(=O)c2ccc3c(c2)N(Cc2ccccc2)C(=O)c2ccccc2S3=O)cc1OC (stereo not drawn)	none
O=C(Nc1ccc(S(=O)(=O)N(Cc2ccccc2)c2ccccc2)cc1)c1ccc(F)cc1	none
CNC(=O)C(C)(C)N1CCC[C@H]1C(=O)N1CCCC1	none
CCCCN(C)C(=O)c1cccc2c1CCN2C(=O)Nc1ccc(OC)cc1	Pf Dd2 growth 14µM
Cc1cn2nc(C(=O)Nc3ccccc3F)cc2c(N(C)Cc2ccccc2)n1	Pf Dd2 growth 7.94µM
COc1ccccc1C(=O)N1CCn2c(nnc2C2CCNCC2)C1	none
COc1ccc(-c2cc(C[C@H]3CNCC[C@H]3CC(=O)N3CCN(c4ccccc4)CC3)no2)cc1	none
COc1ccc(NC(=O)c2nnn(CC(=O)Nc3cc(C)cc(C)c3)c2N)c(OC)c1	none
Cc1noc(C)c1[S+](=O)([O-])N1CCC2(CC1)Cc1ccccc1NC2=O	none
COc1ccc2[nH]c3c(c2c1)CCNC31CCN(C(=O)Cc2cccc(F)c2)CC1	Pf Dd2 growth 7.1µM
O=[N+]([O-])c1cccc(-c2noc([C@@H]3Cc4nc[nH]c4CN3CC3CCCCC3)n2)c1	Pf Dd2 growth 14µM
COc1ccc(-c2c(C)c3ccc(O)c(CN4CCN(CCO)CC4)c3oc2=O)cc1OC	none
Cc1ccc(-c2cc(N3CCCN(C(=O)c4ccsc4)CC3)n[nH]2)cc1C	none
O=C(NCCc1ccccc1)N(C1CCOCC1)C1CCN(Cc2ccsc2)CC1	none
COCc1noc([C@@H]2CC(F)(F)CN2C(=O)c2cccc(C#N)c2)n1	none
COc1ccc(OC)c(NC(=O)c2c(NCc3cccs3)sc3c2CCCCC3)c1	Pf Dd2 growth 8.9µM
CCn1cc(CN2CCC(N3C(=O)C4(CCCCC4)C3c3ccncc3)CC2)cn1 (stereo not drawn)	none
O=[S+]1([O-])NC2(CCN(Cc3cccc4ccccc34)CC2)CNc2ccccc21	none
COc1ccc(C(=O)N2C[C@@H](Oc3cccnc3)C[C@H]2C(N)=O)cc1	none

Compound activity as filed in PubChem BioAssay.
